Laboratory results: PubChem BioAssay (Tox21)
Several values for one entry are separate records, joined by “and”; a condition that tells them apart may be missing. Equal values may be shown once. Results filed as inconclusive are left out. Entries that show only a call come without a potency. Activity calls are given as the source filed them. Calls follow the shape of the dose curve; as a rule, active = well fitted inhibition curve with a large enough effect in the repeat runs; inconclusive = weak or mixed curves; inactive = no such curve, though single readings can be large or run the other way.

Molecular target: Cytochrome P450 3A4 (Homo sapiens) (UniProt P08684)
Sequence (P08684 whole entry, looked up): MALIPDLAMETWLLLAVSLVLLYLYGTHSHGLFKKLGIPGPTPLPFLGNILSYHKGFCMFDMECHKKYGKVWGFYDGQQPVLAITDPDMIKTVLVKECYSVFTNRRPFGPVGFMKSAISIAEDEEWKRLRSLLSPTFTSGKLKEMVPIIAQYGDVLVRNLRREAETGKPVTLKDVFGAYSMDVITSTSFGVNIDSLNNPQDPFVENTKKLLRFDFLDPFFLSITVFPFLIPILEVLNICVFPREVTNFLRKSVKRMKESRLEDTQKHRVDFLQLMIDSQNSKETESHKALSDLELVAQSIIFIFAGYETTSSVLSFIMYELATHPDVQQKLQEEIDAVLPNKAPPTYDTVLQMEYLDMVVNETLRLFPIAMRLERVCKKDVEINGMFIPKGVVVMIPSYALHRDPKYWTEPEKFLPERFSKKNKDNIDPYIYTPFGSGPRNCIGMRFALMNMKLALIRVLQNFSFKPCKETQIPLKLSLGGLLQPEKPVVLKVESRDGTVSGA
Test: Cytochrome P450 Family 3 Subfamily A Member 4 (CYP3A4) small molecule antagonists: luciferase reporter qHTS assay (AID 1671201); also: nearly all actives have a fitted effect of over 50% in size
Settings: P450-Glo CYP3A4 enzyme, luciferin luminescence, 1 h; series mostly up to 115 µM
How it was run: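 Room-temperature assay throughout: 10 min compound–enzyme/substrate preincubation, 1 h reaction after NADPH regeneration solution, 20 min detection. Luciferin formed from proluciferin substrate is quantified by luminescence.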
Potency is read from the fitted curve at half-maximal effect.

Structure (SMILES) | Potency
COc1cc(C(=S)N2CCOCC2)ccc1O | inactive
CN1C(=O)c2ccc([N+](=O)[O-])cc2C1=O | 39.9 µM (active)
CC(C)(C)c1ccccc1 | inactive
CC(C(O)c1ccc(O)cc1)N1CCC(Cc2ccccc2)CC1 (centres undefined) | inactive
O=C(O)c1cc(Cl)cc(Cl)c1 | inactive
CCn1cc(C(=O)O)c(=O)c2cc(F)c(N3CCNC(C)C3)c(F)c21 (centres undefined) | inactive
CCCCN(CCO)CCCC | inactive
O=Cc1ccc(Cl)cc1 | inactive
CC(N)=O | inactive
CCCOC(=O)c1cc(O)c(O)c(O)c1 | inactive
CC(=O)OCC1=C(C(=O)O)N2C(=O)[C@@H](NC(=O)Cc3cccs3)[C@H]2SC1 | inactive
CCOc1ccc2c(c1)C(C)=CC(C)(C)N2 | 12.6 µM (active) and 17.8 µM (active)
CC(=O)C1=C(C)[C@@H]2C[C@@]3(C1)[C@H](C)CC[C@H]3C2(C)C | 25.2 µM (active)
c1ccc2c(c1)-c1cccc3c1c-2cc1ccccc13 | inactive
CC(C)(C)NCC(O)c1cc(O)cc(O)c1 (centres undefined) | inactive
Oc1c(Cl)cc(Cl)cc1Sc1cc(Cl)cc(Cl)c1O | inactive
Nc1cc(Cl)c(-c2cc(Cl)c(N)cc2Cl)cc1Cl | 2 µM (active) and 3.56 µM (active)
CNC1(C)C2CCC(C2)C1(C)C (centres undefined) | inactive
O=c1n(CC2CO2)c(=O)n(CC2CO2)c(=O)n1CC1CO1 (centres undefined) | inactive
CCC(CO)(CO)COCC(CC)(CO)CO | inactive
O=C(Cl)c1cccc(C(=O)Cl)c1 | inactive
CCCCC/C=C/CC1CC(=O)OC1=O (centres undefined) | inactive
CCc1cc(C(C)(C)C)c(O)c(C(C)(C)C)c1 | inactive
C[N+]1([O-])CCOCC1 | inactive
